CYP2C19 inh: blocks human cytochrome P450 2C19; P33261; CYP2C19 Supersomes, luciferin-H EGE luminescence, 30 min; inhibition, % at 5 µM; hit rate 21% among 96,000; AID 778;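 active means CYP2C19 inhibition above a set limit at 5 µM in the primary screen, cut at about 50% in these data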;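 further: plate controls were negative control wells for no effect and 2.5 mM tranylcypromine positive control for full effect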
Target sequence (P33261 whole entry, looked up): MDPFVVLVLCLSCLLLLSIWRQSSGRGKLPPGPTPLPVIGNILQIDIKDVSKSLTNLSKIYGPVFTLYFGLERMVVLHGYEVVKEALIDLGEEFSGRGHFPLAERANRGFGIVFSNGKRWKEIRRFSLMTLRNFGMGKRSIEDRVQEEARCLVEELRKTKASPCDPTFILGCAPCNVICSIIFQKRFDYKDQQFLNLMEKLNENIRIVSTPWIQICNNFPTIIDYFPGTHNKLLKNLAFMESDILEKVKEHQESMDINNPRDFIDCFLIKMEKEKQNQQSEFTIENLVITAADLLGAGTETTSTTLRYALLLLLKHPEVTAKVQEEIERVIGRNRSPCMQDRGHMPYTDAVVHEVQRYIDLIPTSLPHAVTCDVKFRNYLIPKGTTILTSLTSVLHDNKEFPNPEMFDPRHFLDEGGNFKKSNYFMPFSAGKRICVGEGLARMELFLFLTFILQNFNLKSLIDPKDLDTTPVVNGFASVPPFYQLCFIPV
CYP2C9 activ: CYP2C9 (human) activation; recombinant CYP2C9, luciferin-H conversion, luminescence; hits give high values; factor 1 = untreated enzyme, 0 = blocked; activation factor at 5 µM; hit rate 1.4% among 96,000; AID 1024;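 active means activation factor of 2 or more for CYP2C9 at a 5 µM dose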;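 further: 0 = sulfaphenazole-blocked wells and 1 = vehicle-only wells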
MRP resist rev: reverses drug resistance mediated by MRP; differential viability (reversal), % at 10 µM; hit rate 0.04% among 85,000; H69AR cells + 2 uM doxorubicin, CellTiter-Glo, 72 h;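 active means viability drop by adding the cancer drug above about 55%, with treated viability meeting a 40% cutoff, limit read from the data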;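 further: viability without doxorubicin minus viability with 2 µM doxorubicin for each compound; larger differential means the compound sensitizes cells more to doxorubicin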
MRP1 act: MRP-1 activation; H69AR cells + doxorubicin, viability rescue, CellTiter-Glo; viability increase, % at 10 µM; hit rate 0.61% among 140,000; AID 799;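 active means viability gain under doxorubicin at or above a set limit, the compound median plus 3 SD, cut at about 4.7% in these data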;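 further: MRP-1 overexpressing cells given doxorubicin 25 µM after compound pretreatment; 18-22 h compound pretreatment then 72 h with doxorubicin before readout; 0% = doxorubicin-only wells and 100% = vehicle-treated cells without doxorubicin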
CYP2C9 inhib: human CYP2C9 inhibition; hit rate 20% among 96,000; CYP2C9 Supersomes, luciferin-H conversion, luminescence; inhibition, % at 5 µM;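 active means blocking of liver enzyme CYP2C9 beyond about 50% at 5 µM, limit read from the data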
CYP2C19 act: cytochrome P450 2C19 (human) activation | activation factor at 5 µM | recombinant CYP2C19, luciferin-H EGE luminescence; hits give high values; 0 = fully inhibited enzyme, 1 = untreated enzyme | P33261 | 96,000 tested, under 10 active;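 active means activation factor of at least 2 at 5 µM in the primary screen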;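 further: 0 = wells with 2.5 mM tranylcypromine and 1 = vehicle-only wells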
Active calls of the source: *; / = no result given. A selection: hits, their analogues and other compounds. The true share with any hit is near 21%.

SMILES	CYP2C19 inh	CYP2C9 activ	MRP resist rev	MRP1 act	CYP2C9 inhib	CYP2C19 act
O=C(O)CCn1cnc2ccccc2c1=O	15.1	1	-7.7	-1.3	-3.4	0.8
COc1ccc(CC(=O)NCc2nnc(SCC(=O)Nc3nccs3)n2-c2ccccc2)cc1	-1.4	0.7	9.4	-1.2	27.6	1
O=S(=O)(c1ccccc1)N1CCN(c2ncnc3sc(-c4ccccc4)cc23)CC1	81.7*	0.1	1.1	2.5	93.1*	0.2
O=S(=O)(NCc1ccccc1)c1cccc(S(=O)(=O)N2CCOCC2)c1	63.7*	0.6	6.4	-0.4	41.6	0.4
CCOC(=O)C1Cn2c(nc3c(c2=O)C(C)(C)Cc2ccccc2-3)S1 (centres undefined)	97.2*	0.1	11.9	0.1	88.1*	0
Cc1nn(C(C)C(=O)NCC2CCCO2)c(=O)c2cc3occc3n12 (centres undefined)	3.3	1.1	/	-1.5	-13.6	1
O=C(Cc1cccs1)N1CCC(c2nc3c(nnn3Cc3ccccc3)c(=O)[nH]2)CC1	48.4	0	/	-0.9	97.0*	0.5
Cc1ccsc1/C=N/NS(=O)(=O)c1ccc([N+](=O)[O-])cc1	/	/	/	1.4	/	/
O=C(NCc1cccnc1)NC(C(F)(F)F)C(F)(F)F	66.4*	0.6	-4.1	-1.9	36.7	0.3
COc1ccc(N=C2C(=Nc3ccc(OC)cc3)N(c3ccc(OC)cc3)C(=S)N2c2ccccc2)cc1	4.1	0.2	/	-4.8	77.9*	1
Cn1c(C(=O)N(Cc2ccccc2)Cc2ccccn2)cc2sccc21	87.8*	0.1	8.0	-1.8	90.8*	0.1
CS(=O)(=O)Nc1nnc(SCC(=O)Nc2cccc([N+](=O)[O-])c2)s1	/	/	/	-1.5	/	/
O=C1C(NS(=O)(=O)c2cccs2)=C(N2CCN(c3cccc(C(F)(F)F)c3)CC2)C(=O)c2ccccc21	30.6	0.5	-14.6	-4.0	52.4*	0.7
COc1cc(OC)cc(C(=O)NCCC(=O)NCCc2ccc(OC)c(OC)c2)c1	/	/	/	-1.8	/	/
CC(C)C(NS(=O)(=O)c1ccc2c(c1)OCCCO2)C(=O)O (centres undefined)	/	/	/	1.8	/	/
Cc1ccc2c(c1)CCCN2C(=O)c1ccc2c(c1)OCO2	89.9*	0.6	11.2	-0.9	40.0	0.1
CCSc1nnc(NC(=O)C2(C)Cc3ccccc3C(=O)O2)s1 (centres undefined)	-4.0	0.3	2.0	0.5	73.5*	1
Cc1nn(S(=O)(=O)c2ccccc2)c(C)c1Sc1ccc([N+](=O)[O-])cc1	62.3*	0.6	/	1.1	35.8	0.4
COC(=O)C1=CNC=C(C(=O)OC)C1c1ccccc1Cl	84.5*	0.3	/	-2.6	69.8*	0.2
Cc1cccc(OCc2nnc(SCC(=O)Nc3ccc(C)c(C)c3)o2)c1	/	/	7.6	-1.7	/	/
CCCOc1ccc(C(=O)Nn2c(C)nc3ccccc3c2=O)cc1	3.4	0.5	-17.0	0.5	46.1	1
CCCN1Cc2cccc(C(=O)N3CCN(c4cc(Cl)ccc4C)CC3)c2C1=O	89.4*	0	0.5	-0.2	95.6*	0.1
O=C(c1ccccc1[N+](=O)[O-])N1CCCN(C(=O)c2ccccc2[N+](=O)[O-])CC1	/	/	/	0.3	/	/
O=C(N1CCOCC1)N1CCCC(c2nc(-c3cccs3)no2)C1 (centres undefined)	20.9	1.2	7.1	-0.7	-18.5	0.8
O=C(CCN1CCC(c2ccccc2)C1)c1ccc2c(c1)OCCO2 (centres undefined)	-5.0	1.3	-13.3	-3.0	-30.0	1.1
SMILES	CYP2C19 inh	CYP2C9 activ	MRP resist rev	MRP1 act	CYP2C9 inhib	CYP2C19 act
CC(=O)C1=C(C)Nc2cc(C(F)(F)F)ccc2S1	60.0*	0.6	6.0	-2.3	36.5	0.4
CC(NC(=O)Cc1cccs1)c1ccc2c(c1)OCO2 (centres undefined)	18.0	0.9	-2.3	-0.5	9.5	0.8
CC1=C(C(=O)Nc2ccc(Cl)cc2)C2(CCCCC2)C(C(N)=O)C(=S)N1 (centres undefined)	/	/	/	-3.0	/	/
CCOc1cc(-c2nc(-c3ccc(C)nc3OC)no2)cc(OCC)c1OCC	96.6*	0.2	17.1	-0.4	76.4*	0
O=C(CCOc1ccccc1)Nc1ccc(S(=O)(=O)N2CCCC2)cc1	50.0*	0.1	6.7	-0.4	85.8*	0.5
O=C(NCC(c1cccnc1)N1CCN(c2ccc(F)cc2)CC1)c1ccccc1 (centres undefined)	53.5*	0.8	3.8	-2.3	20.7	0.5
CCCCC(CC)CNC(=O)c1[nH]c(C)c(C(C)=O)c1C (centres undefined)	63.1*	0.2	7.5	1.2	75.1*	0.4
COc1ccc2cc(/C=N/NC(=O)c3ccc(CN(c4cccc(Cl)c4Cl)S(C)(=O)=O)cc3)c(Cl)nc2c1	/	/	/	-2.1	/	/

High-throughput results (PubChem BioAssay)
